High-throughput results deposited in PubChem BioAssay by National Center for Advancing Translational Sciences (NCATS).
Lassa entry – qHTS for Inhibitors of binding or entry into cells for Lassa Virus | Lassa virus pseudotyped entry inhibition, cell-based qHTS | Potency, µM (titrated, usually from 49.2 µM), without a hit: top-dose activity change, negative = inhibition, hits mostly inhibitors | hit rate 4.1% among 18,000
Marburg entry – qHTS for Inhibitors of binding or entry into cells for Marburg Virus. Marburg virus pseudotype entry/binding inhibition, cell-based. Potency, µM (top dose mostly 49.2 µM), inactives show at the highest dose activity change, negative = inhibition, hits mostly inhibitors. hit rate 6.5% among 18,000. AID 720532, 2013
* = called active by the depositor; u = inconclusive; x = no result shown; ! = a repeat was not active; [ ] = dose if it differs, or a comment. Most compounds without a hit are left out; they make up all but 7.1% or so of the library. The call rests on the fitted dose curve; tested in HEK293 cells. On the % scale 0 is the no-effect control and ±100 the full control effect; potency means the concentration at half of the fitted maximal effect.

SMILES	Lassa entry	Marburg entry
CN1C/C(=C/c2ccc(B(O)O)cc2)C(=O)/C(=C/c2ccc(B(O)O)cc2)C1	12.6µM*	6.31µM*
COC(=O)N[C@@H](c1ccc2ccccc2c1)C(C(C)=O)C(=O)OC (stereo partly specified)	16.1%[8.59 µM]	-16.1%[8.59 µM]
COCC(=O)Nc1cc(C(=O)N2CCN(C)C(c3ccccc3)C2)c2c(c1)nc(-c1ccncc1)n2C (stereo unspecified)	-4.5%	15.7%
COC(=O)NCC=Cc1nc(CCCO)co1	-24.0%[8.59 µM]	-24.0%[8.59 µM]
CCN(CC)Cc1ccc(Nc2ccnc3cc(Cl)ccc23)cc1O	u	1.78µM*
COc1cc(OC)c(CN2CCOc3ccc(CN4CCC(O)CC4)cc3C2)c(OC)c1	u	14.1µM*
COc1ccc2ccccc2c1CN1CCC2(CCC(CNC(=O)c3ccccc3)O2)CC1 (stereo unspecified)	-10.7%	12.6µM*
Cc1cc2c(c(=O)o1)[C@H]1O[C@](c3ccsc3)(Cc3ccccc31)O2	1.4%[8.59 µM]	10.4%[8.59 µM]
COC(=O)c1cc(CNC(=O)c2ccccc2OC)cc(NC(=O)c2ccccc2F)c1	u	-26.5%
CCOC(=O)[C@@H]1CSCCS(=O)(=O)N1C(=O)c1ccc(Br)cc1	10.5%	12.8%
CC(=O)C1=C(C)N(Cc2ccco2)C(=O)NC1c1ccccc1 (stereo unspecified)	5.2%[8.59 µM]	-0.7%[8.59 µM]
C=C1C2CC[C@@]3(C)C(c4ccoc4)OC(=O)C[C@@]13OC1CC(OC(C)=O)C(C)(C)C(CC(=O)OC)[C@@]12C (stereo partly specified)	u	12.6µM*
Nc1ccc(O)c([N+](=O)[O-])c1	-14.9%[107 µM]	-15.9%[107 µM]
C=CCOC(=O)N[C@@H](Cc1ccccc1)C(C(=O)OC)=C(C)NCc1ccccc1	-22.4%[8.59 µM]	-10.9%[8.59 µM]
Cc1ccc(C(=O)OC[C@H]2O[C@H](Cl)C[C@H]2OC(=O)c2ccc(C)cc2)cc1	-6.0%[8.59 µM]	0.7%[8.59 µM]
CCCC1O[C@@H]2C[C@H]3[C@@H]4CCC5=CC(=O)C=C[C@]5(C)[C@H]4[C@@H](O)C[C@]3(C)[C@]2(C(=O)CO)O1 (stereo partly specified)	3.3%[17.8 µM]	-28.2%
O=c1[nH]c(=O)n([C@@H]2O[C@H](CO)[C@@H](O)[C@H]2O)cc1F	10µM*	u
COc1cc2nc(N3CCN(C(=O)OCc4ccccc4)[C@H](C(=O)NC(C)(C)C)C3)nc(N)c2cc1OC	1.3%	11.2µM*
CC=CCCN1C=C(C(=O)OCC)C(c2ccccc2)NC1=O (stereo unspecified)	-1.9%[8.59 µM]	41.2%[8.59 µM]
CCCCN(CCCC)C(=S)[S-].CCCCN(CCCC)C(=S)[S-].[Zn+2]	11.2µM*	6.31µM*
Nc1nccc(-c2c(-c3ccc(F)cc3)nn3cc(C(F)(F)F)ccc23)n1	28.4%	30.0%
COC(=O)c1ccc(O)cc1	-6.5%	3.0%
CCN1C(=O)N(S(=O)(=O)C(F)(F)F)C(c2ccccc2)C(C(=O)OC)=C1C (stereo unspecified)	32.8%[8.59 µM]	-6.0%[8.59 µM]
CC(=O)O.CC(=O)O.[Cd]	7.94µM*	2.82µM*
O=C1[C@H]2[C@@H]3[C@@H](O)[C@H](O)CC(=NOCc4ccccc4)[C@@H]3CC[C@H]2C(=O)N1Cc1ccc2c(c1)OCO2	8.5%[8.59 µM]	-17.5%[8.59 µM]
SMILES	Lassa entry	Marburg entry
CC(=O)NNC(=O)N1Cc2ccccc2Oc2ccc(Cl)cc21	-11.1%	4.9%
O=C(O)/C=C\C(=O)O	-3.7%	-13.5%
Cc1[nH]ccc2c1[nH]c1cc(=O)ccc12	u	12.6µM*
CC(C)C(=O)OCC(=O)[C@@]12O[C@H](C3CCCCC3)O[C@@H]1C[C@H]1[C@@H]3CCC4=CC(=O)C=C[C@]4(C)[C@H]3[C@@H](O)C[C@@]12C	28.2µM*	u
CN1CCCCC1Cn1cc(C(=O)c2cc([N+](=O)[O-])ccc2I)c2ccccc21 (stereo unspecified)	u	10µM*
COc1ccc(C(=O)NCCN2Cc3cc(C)ccc3OC(C)C2)c(OC)n1 (stereo unspecified)	-3.5%	2µM*
O=C(O)C1=CCCN(CCOC(c2ccc(C(F)(F)F)cc2)c2ccc(C(F)(F)F)cc2)C1	-4.6%	4.3%
Cc1cc(C)n(-c2cccc(C(=O)NCC3Cc4cc(Cl)cc(-c5cnccn5)c4O3)c2)n1 (stereo unspecified)	u	-2.4%
O=S1(=O)C=CCN1C1CCCC1	8.4%	29.8%
C[C@@H]1CC[C@H]2C(=O)N(Cc3ccc(Cl)cc3)C[C@@H](O)CN2[C@H]1c1cccc(Br)c1	-9.0%[8.59 µM]	43.4%[8.59 µM]
c1cc(-c2cnn3cc(-c4ccc(OCCN5CCCCC5)cc4)cnc23)ccn1	40.6%	12.6µM*
CC(C)N1C(=O)[C@@H]2CSCCS(=O)(=O)N2C1=O	6.6%	17.2%
C=CCN1c2ccccc2[C@]23CCC(=O)N(CCOC)C2=NC(C(=O)OC)=C(C(=O)OC)[C@H]13	50.4%[8.59 µM]	12.9%[8.59 µM]
CC=Cc1cc2ccccc2c2c(C(=O)OC)c(C(=O)OC)c(C(=O)OC(C)(C)C)n12	-15.2%[8.59 µM]	u
COc1ccccc1-c1nc(NCc2cnc(C)cn2)c2ccccc2n1	11.9%	3.0%
COc1cc(CO[C@H]2C=C[C@@H](c3ccccc3)O[C@H]2CO)cc(OC)c1	-17.6%[8.59 µM]	u
O=C(CCCN1CCC2(CC1)C(=O)N(Cc1cccc(F)c1)CN2c1ccccc1)c1ccc(F)cc1	15.8µM*	8.91µM*
CC(=O)OC1C[C@@]2(C)C(c3ccoc3)OC(=O)C3O[C@@]32[C@]2(C)C(OC(C)=O)CC3C(C)(C)C(OC(C)=O)CC(OC(C)=O)[C@@]3(C)C12 (stereo partly specified)	7.4%	1.7%
CC[C@@]12CCCN3CCc4c(n(c5ccccc45)[C@](O)(C(=O)OC)C1)[C@H]32	-7.9%	u
Fc1ccc(C(c2ccc(F)cc2)N2CCN(C/C=C\c3ccccc3)CC2)cc1	u	14.1µM*
Nc1ncnc2c1ncn2C1OC(CO)C(O)C1O (stereo unspecified)	-0.1%	5.2%
Cc1cccc([C@H]2[C@@H]3C=CCC[C@@]3(C)C(=O)N2Cc2ccccc2)c1	6.6%	-24.8%
COc1cc2c(c(OC)c1OC)C1(c3ccccc3)CCCCCC1[C@@H]2NC(=O)C(F)(F)F (stereo partly specified)	x	-15.2%[8.59 µM]
O=S(=O)(O)c1ccc(Nc2ncnc3c2ncn3[C@@H]2O[C@H](CO)[C@@H](O)[C@H]2O)cc1	-12.6%	16.9%
COC(=O)N[C@@H](C=Cc1ccccc1)C(C(=O)OC)=C(C)NCc1ccccc1	-11.6%[8.59 µM]	-22.2%[8.59 µM]
COc1ccc(C=CC2=C[C@]3(C)C[C@]2(C)[C@H](c2ccc(OC)cc2)CC3=O)cc1	5.2%[8.59 µM]	3.8%[8.59 µM]
CC1=CC[C@@H](COc2ccccc2)O[C@@]2(C1)C(=O)N(Cc1ccc(Br)cc1)c1ccccc12	-24.6%[8.59 µM]	25.0%[8.59 µM]
O=S1(=O)[C@H]2C[C@H]3O[C@]2(CN1Cc1ccc(C(F)(F)F)cc1)[C@@H]1O[C@@H]13	51.6%	3.6%
COC(=O)c1cc(CNC(=O)c2ccccn2)cc(NC(=O)c2ccccc2OC)c1	-26.8%	-26.8%
COc1ccc2cc1Oc1ccc(cc1)CC1c3cc(c(OC)cc3CCN1C)Oc1c(OC)c(OC)c(OC)c3c1C(C2)N(C)CC3 (stereo unspecified)	u	10µM*
